This is an account of results in PubChem BioAssay (EPA / NIEHS).

Inconclusive results are not listed. Active and inactive are the calls of the source. How the source made its calls, unless noted: active means hit-call score of the fitted dose curve at least 0.9, where 1 is the maximum; inconclusive means response in the unintended direction; inactive means score below 0.9.

Test [1] can be described thus: Tanguay_ZF_120hpf_SOMI_legacy: (Legacy) Oregon State University Tanguay Lab 120 Hour Post-fertilization zebrafish Assay for Somite Malformation (AID 2283647). Put shortly:
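Somitogenesis defects are recorded as binary calls in whole larvae at 120 hpf after continuous static chemical exposure starting at 6 hpf in dechorionated 5D embryos. DMSO serves as negative control and baseline.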

Test [2] is described as follows: Tanguay_ZF_120hpf_PFIN_legacy: (Legacy) Oregon State University Tanguay Lab 120 Hour Post-fertilization zebrafish Assay for Pectoral Fin Malformation (AID 2283648).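 Further: each larva judged yes or no for fin defect by brightfield with dead larvae skipped.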 Put shortly: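 Pectoral fin malformation was recorded as a binary endpoint at 120 hpf in wild-type Tropical 5D larvae, which had been dechorionated and exposed statically from 6 hpf at 28C in 0.64% DMSO. Dead embryos were excluded.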

Test [3] is described as follows: Tanguay_ZF_120hpf_CFIN_legacy: (Legacy) Oregon State University Tanguay Lab 120 Hour Post-fertilization zebrafish Assay for Caudal Fin Malformation (AID 2283649). The method in brief:
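Single dechorionated 5D wild-type embryos are dosed at 6 hpf (final DMSO 0.64%) and held statically at 28C. Caudal fin malformation is recorded as present or absent at 120 hpf under brightfield, excluding dead embryos.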

Test [4] can be described thus: Tanguay_ZF_120hpf_PIG_legacy: (Legacy) Oregon State University Tanguay Lab 120 Hour Post-fertilization zebrafish Assay for Pigmentation Malformation (AID 2283650). Put shortly:
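Pigment malformation recorded as a binary call at 120 hpf in zebrafish (Tropical 5D) exposed singly from 6 hpf after pronase dechorionation. Static, sealed, 28C exposure, 0.64% DMSO; mortality excludes scoring; positive-direction fit against DMSO.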

A short description of test [5]: Tanguay_ZF_120hpf_TRUN_legacy: (Legacy) Oregon State University Tanguay Lab 120 Hour Post-fertilization zebrafish Assay for Truncated Body (AID 2283655). Put shortly: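 Single dechorionated zebrafish embryos received test chemical from 6 hpf in 0.64% DMSO, kept at 28C. At 120 hpf, brightfield inspection noted any truncated body.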
Test [6] is described as follows: Tanguay_ZF_120hpf_NC_legacy: (Legacy) Oregon State University Tanguay Lab 120 Hour Post-fertilization zebrafish Assay for Notochord and Tail Malformation (AID 2283656). The method in brief: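 Binary notochord-distortion calls, made by brightfield inspection, form the read-out; activity is fitted in the positive direction against DMSO. Exposure ran statically from 6 to 120 hpf at 28C with 0.64% DMSO.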

Test [7] deals with Thyroperoxidase (TPO), gene 54314. Kind of test: CCTE_Simmons_AUR_rTPO: CCTE's Amplex UltraRed Assay for Thyroperoxidase (TPO) Inhibition, Simmons Lab (AID 2283662).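 On AC50: potency for loss of signal meaning inhibition of peroxidase activity.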 Put shortly:
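Rat thyroid microsomes (5 ug protein) were incubated with test compound (8 concentrations, 5 nM–87.5 uM final, 0.5% DMSO), 25 uM Amplex UltraRed and 300 uM H2O2 in 200 mM phosphate buffer for 30 min at 37C in the dark; fluorescence read at 544/590 nm.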

Test [8] can be described thus: CCTE_Simmons_CellTiterGLO_HEK293T: Viability Assessment in CCTE's Assays for Thyroperoxidase (TPO) Inhibition, Simmons Lab (AID 2283665).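 On AC50: cells exposed to compound for 24 h before readout; actives reduce ATP signal below DMSO vehicle meaning cytotoxicity.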 Put shortly: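 Luminescent ATP readout (CellTiter-Glo, 20 min at room temperature) after 24 hr exposure of HEK293T cells to 5 nM–87.5 uM final compound; signal loss relative to DMSO vehicle indicated cytotoxicity; dichlone titrated as positive control.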
A general note: ATP-based viability assays read luminescence as a measure of living cells.

Test [9] in a line: CCTE_Padilla_ZF_144hpf_TERATOSCORE: (Legacy) CCTE's 144 Hour Post-fertilization zebrafish Assay Teratoscore, Padilla Lab (AID 2283679; active means hit-call score of the fitted dose curve at least 0.9, where 1 is the maximum; inactive means score below 0.9;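 further: zebrafish embryos with chorions exposed by immersion from 6-8 hpf to 5 dpf with daily renewal; teratogenicity score from eye scoring of death hatching and malformations at 144 hpf; higher score means more developmental defects relative to DMSO baseline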). Put shortly: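 Larvae scored by eye at 144 hpf for death, hatching and malformations after a day in clean Hanks'. Before that, daily-renewed exposure at 80 uM (0.4% DMSO, 26C) from roughly 6-8 hpf through 5 dpf, 4 embryos per chemical.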
The nature of test [10]: STM_H9_CystineISnorm_perc: Stemina devTOX quickPredict H9 human embryonic stem cell (hESC)-based Assay for Cystine (CYSS) Metabolite Biomarker, Normalized (AID 2283713; active means hit-call score of the fitted dose curve at least 0.9, where 1 is the maximum; inactive means score below 0.9). Put shortly: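 UPLC-HRMS read-out: endogenous cystine peak area in spent medium, normalized to isotope-labeled internal standard and to median of 0.1% DMSO controls. Pluripotent H9 cells, 72h exposure, daily medium/compound replenishment; medium from last 24h sampled.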

Test [11] is described as follows: STM_H9_OrnCyssISnorm_ratio: Stemina devTOX quickPredict H9 human embryonic stem cell (hESC)-based Assay for Ornithine (ORN):Cystine (CYSS) Ratio (AID 2283714). The method in brief:
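Ratio of internal-standard-normalized ornithine to cystine, measured by UPLC-HRMS in spent media from the last 24 h. H9 cells kept pluripotent, dosed 72 h with daily media and compound renewal; DMSO 0.1% serves as baseline.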

Test [12] can be described thus: Tanguay_ZF_120hpf_SWIM_legacy: (Legacy) Oregon State University Tanguay Lab 120 Hour Post-fertilization zebrafish Assay for Swim Bladder Malformation (AID 2283654).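 Further: swim bladder malformation in each larva scored yes or no under brightfield.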 Put shortly:
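Scoring is binary for swim bladder defects at 120 hpf, by brightfield inspection of zebrafish larvae. Embryos were exposed singly from 6 hpf after pronase dechorionation, at 28C with 0.64% DMSO; mortality excluded scoring.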

A short description of test [13]: Tanguay_ZF_120hpf_TR_legacy: (Legacy) Oregon State University Tanguay Lab 120 Hour Post-fertilization zebrafish Assay for Touch Response (AID 2283667). Put shortly: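 Binary touch-response endpoint in larvae at 120 hpf after static waterborne exposure from embryo stage (28°C, 0.64% DMSO vehicle, 5 uM trimethyltin chloride as positive control); embryos dead at 24 or 120 hpf excluded; fitted as gain versus DMSO.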

Test [14] in a line: Tanguay_ZF_120hpf_CIRC_legacy: (Legacy) Oregon State University Tanguay Lab 120 Hour Post-fertilization zebrafish Assay for Circulatory Malformation (AID 2283651). The method in brief:
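Static exposure, 6–120 hpf, 28C, sealed and dark; one dechorionated 5D embryo/well; DMSO 0.64% v/v final. Binary circulation endpoint by brightfield; dead embryos not scored.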

Read-out in test [15]: solute carrier (SLC22A6), SLC22A6 (gene 9356)
Kind of test: LTEA_HepaRG_SLC22A6: Life Technologies and Expression Analysis (LTEA) Assay for solute carrier (SLC22A6) using HepaRG (AID 2283653; active means hit-call score of the fitted dose curve at least 0.9, where 1 is the maximum; inactive means score below 0.9). Conditions: mRNA level, 48 h; actives raise or lower the signal. The method in brief:
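Gene-expression endpoint in HepaRG hepatic cells: duplicate 8-point concentration-response, highest 100 uM, 48 h treatment in serum-free medium with 0.5% DMSO. SLC22A6 expression measured by qRT-PCR, normalised to ACTB/GAPDH/POLR2A.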

Read-out in test [16]: solute carrier (SLC10A1), SLC10A1 (gene 6554)
Kind of test: LTEA_HepaRG_SLC10A1: Life Technologies and Expression Analysis (LTEA) Assay for solute carrier (SLC10A1) using HepaRG (AID 2283657; active means hit-call score of the fitted dose curve at least 0.9, where 1 is the maximum; inactive means score below 0.9). Conditions: mRNA level, 48 h; actives raise or lower the signal. The method in brief: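 SLC10A1 transcript measured by TaqMan qRT-PCR, housekeeping-normalised, after 48 h chemical treatment of human HepaRG cells. Eight concentrations (half-log, max 100 uM, 0.5% DMSO vehicle) in duplicate; fitted bidirectionally against DMSO baseline.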

Read-out in test [17]: matrix metalloproteinase-1 (MMP1), MMP1 (gene 4312)
Kind of test: LTEA_HepaRG_MMP1: Life Technologies and Expression Analysis (LTEA) Assay for matrix metalloproteinase-1 (MMP1) using HepaRG (AID 2283658; active means hit-call score of the fitted dose curve at least 0.9, where 1 is the maximum; inactive means score below 0.9). Conditions: mRNA level, 48 h; actives raise or lower the signal. The method in brief:
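In this screen, human liver HepaRG cultures receive each chemical in duplicate for 48 h (top 100 uM, 0.5% DMSO). MMP1 expression is then quantified by TaqMan qRT-PCR with ACTB/GAPDH/POLR2A normalization.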

Read-out in test [18]: Cytochrome P450 (CYP24A1_1), CYP24A1 (gene 1591)
Kind of test: LTEA_HepaRG_CYP24A1_1: Life Technologies and Expression Analysis (LTEA) Assay for Cytochrome P450 (CYP24A1_1) using HepaRG (AID 2283671; active means hit-call score of the fitted dose curve at least 0.9, where 1 is the maximum; inactive means score below 0.9). Conditions: mRNA level, 48 h; actives raise or lower the signal. Put shortly: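 Differentiated human HepaRG cells were exposed in duplicate for 48 h in serum-free induction medium to eight concentrations (top 100 uM, half-log steps, 0.5% DMSO). CYP24A1 mRNA was quantified by TaqMan qRT-PCR, normalized to ACTB, GAPDH and POLR2A, and fitted bidirectionally versus DMSO.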

Usually AC50 stands for the midpoint of the concentration-response curve, whichever way the signal moves.

Turning to `Nc1ccccc1N`, the call in [1], in [2], in test [3], in test [4], in [6] and in test [8] was inactive. The outcome in test [10] was inactive. Also, the half-maximal activity concentration (AC50) in test [5] was 10.9 µM (active); in test [7] it was 4.15 µM (active); in [9], 89.9 µM (active); in [11] it was 8.66 µM (active).
On to `CC(CO)OC(C)CO` (stereo unspecified) (tested in a mixture with another compound), for which the compound was called inactive in [2], in test [3], in test [4], in [12], in test [5] and in test [6]. Also, the result in test [10] was inactive.
Regarding `CCc1c(C(=O)NN2CCCCC2)nn(-c2ccc(Cl)cc2Cl)c1-c1ccc(Br)cc1`, the compound was called inactive in test [1], in test [3], in [4] and in [6]. The AC50 in test [9] is 0.533 µM (active).
On to `CNC(=O)[C@H]1O[C@@H](n2cnc3c(NCc4cc(Cl)ccc4OCc4cc(C)no4)ncnc32)[C@H](O)[C@@H]1N`, for which the result in [1], in test [3], in test [4], in test [5], in test [6] and in test [7] was inactive.
Consider `COc1cc(S(=O)(=O)O)c(C)cc1N=Nc1c(O)ccc2cc(S(=O)(=O)O)ccc12`, for which the compound was classed as inactive in [1], in test [3], in test [4], in test [5], in test [6] and in test [13]. Also, the half-maximal activity concentration (AC50) is 23.3 µM (active) in [7] and 13.4 µM (active) in test [8].
As for `CCCCCCCCCCCCCCCC`, the outcome in test [1], in [2], in test [3], in test [4], in test [5] and in test [6] was inactive. The compound was called inactive in test [13].
For the compound `CC1=C(/C=C/C(C)=C/C=C/C(C)=C/CO)C(C)(C)CCC1`, the outcome in test [1], in test [2], in test [3], in test [4], in test [5] and in test [6] was inactive. In [10], the result was inactive. Besides, the AC50 in [7] was 28.6 µM (active); in [8] it was 12 µM (active); in test [9] it was 28.2 µM (active).
Take `Nc1nc(N)c2nc(CNc3ccc(C(=O)N[C@@H](CCC(=O)O)C(=O)O)cc3)cnc2n1`: the result in test [1], in test [2], in [4], in test [5], in test [6] and in [13] was inactive. Moreover, the AC50 in [7] is 11.7 µM (active); in [8], 0.189 µM (active).
`NC(=O)Cn1c(=O)cc(CCN2CCN(c3nccc4sccc34)CC2)c2ccc(F)cc21`: the compound was called inactive in test [2], in [3], in test [5], in test [6], in test [10] and in test [11].
For `CN[C@H]1CC[C@@H](c2ccc(Cl)c(Cl)c2)c2ccc(S(N)(=O)=O)cc21`, the call in test [2], in [3], in [4], in test [12], in test [5] and in test [6] was inactive. Moreover, the compound was called inactive in [7]. Moreover, the figures for the concentration at half-maximal activity (AC50) in [8] and in test [9] were 9.23 µM (active) and 61.9 µM (active), respectively.
Turning to `CCCCCCCCCCCCCCCCCC(=O)O`, the compound was classed as inactive in [2], in test [3], in test [4], in test [12] and in test [5].
Regarding `Cc1cccc(Nc2cc(Cl)nc(SCC(=O)O)n2)c1C`, the result in test [1], in [2], in test [3], in [4], in test [5] and in test [6] was inactive. For the same compound, the AC50 in test [10] is 53.6 µM (active).
For `Cc1ccc(C)c(C)c1`, the compound was classed as inactive in test [1], in [3], in test [4], in test [14], in test [15] and in test [12]. The compound was called inactive in test [5], in [6], in test [16], in test [17], in [13] and in test [18].
